# Compound activity deposited in PubChem BioAssay by National Center for Advancing Translational Sciences (NCATS).
# IL-1B inflam inh = qHTS for Inhibitors of Inflammasome Signaling: IL-1-beta AlphaLISA Primary Screen. 4.7% of 360,000 active. THP-1 LPS/ATP IL-1B secretion, AlphaLISA, 16 h; active compounds read low. AID 743279, 2014. activity change, % at 57.5 µM; in the data active = activity change below about -50%; inconclusive = mostly about -30% to -49%
#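 Secreted IL-1B measured by AlphaLISA bead assay after 16 h compound exposure of THP-1 cells; compounds (final up to 57.5 uM) added 1 h before LPS (250 ng/mL) and ATP (1.25 mM) stimulation; lower signal means less secretion.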
# DT40 TDP1 no CPT = qHTS for Inhibitors of human tyrosyl-DNA phosphodiesterase 1 (TDP1): qHTS in cells in absence of CPT. DT40 Tdp1-/- hTDP1 cells, no CPT, ATP luminescence, 48 h. Potency, µM (titrated, usually from 46.2 µM), inactives show at the top dose activity change, negative = growth inhibition, hits mostly inhibitors. 15% of 420,000 active. AID 686978, 2013; note: potency is the fitted concentration of half-maximal effect; nearly all actives have a fitted effect of over 55% in size
#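 DT40 Tdp1-/-;hTDP1 cells, no CPT (DMSO vehicle only), 400 cells/well; compounds pin-transferred; ≥48 hr, 37 °C; CellTiter-Glo 30 min RT dark, luminescence read.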
# TDP1 inh = qHTS Assay for Inhibitors of Tyrosyl-DNA Phosphodiesterase (TDP1); Tyrosyl-DNA phosphodiesterase 1 (Homo sapiens), Q9NUW8; recombinant TDP1, AlphaScreen DNA substrate cleavage; 0.28% of 350,000 active; Potency, µM (top dose mostly 130 µM), for inactives: at the top dose activity change, negative = inhibition, most hits filed as inhibitors; note: potency is the fitted concentration of half-maximal effect; nearly all actives have a fitted effect of over 40% in size
#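 Steps: enzyme plus compound, 15 min RT; add biotin/phosphotyrosine-FITC oligonucleotide (15 nM final), react 5 min; add donor/acceptor beads (10 ug/ml final), 10 min; read AlphaScreen. Tdp1 at 1 nM final.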
# Six1-Eya2 inh = qHTS Assay for Inhibitors of the Six1/Eya2 Interaction; AlphaScreen GST-Six1/His-Eya2 binding, biochemical; active compounds read low; 0.56% of 360,000 active; activity change, % (test concentration not listed); AID 651725, 2012; in the data active = activity change below about -65%; inconclusive = mostly about -30% to -63%
# Target sequence (O00167 whole entry, looked up): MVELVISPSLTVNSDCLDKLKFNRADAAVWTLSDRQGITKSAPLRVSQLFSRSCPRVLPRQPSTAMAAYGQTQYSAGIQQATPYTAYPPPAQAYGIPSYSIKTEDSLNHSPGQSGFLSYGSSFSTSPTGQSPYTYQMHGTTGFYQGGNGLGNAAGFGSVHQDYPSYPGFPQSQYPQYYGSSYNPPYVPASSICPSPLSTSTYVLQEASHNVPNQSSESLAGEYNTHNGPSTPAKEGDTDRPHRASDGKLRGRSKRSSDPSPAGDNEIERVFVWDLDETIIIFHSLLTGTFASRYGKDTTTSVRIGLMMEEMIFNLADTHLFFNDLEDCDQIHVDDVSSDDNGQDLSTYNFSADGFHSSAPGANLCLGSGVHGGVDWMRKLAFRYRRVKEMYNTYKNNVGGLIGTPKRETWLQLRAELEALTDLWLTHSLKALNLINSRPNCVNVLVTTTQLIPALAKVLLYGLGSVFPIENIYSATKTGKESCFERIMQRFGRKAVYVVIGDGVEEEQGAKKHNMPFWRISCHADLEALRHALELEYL
# Target sequence (Q15475 whole entry, looked up): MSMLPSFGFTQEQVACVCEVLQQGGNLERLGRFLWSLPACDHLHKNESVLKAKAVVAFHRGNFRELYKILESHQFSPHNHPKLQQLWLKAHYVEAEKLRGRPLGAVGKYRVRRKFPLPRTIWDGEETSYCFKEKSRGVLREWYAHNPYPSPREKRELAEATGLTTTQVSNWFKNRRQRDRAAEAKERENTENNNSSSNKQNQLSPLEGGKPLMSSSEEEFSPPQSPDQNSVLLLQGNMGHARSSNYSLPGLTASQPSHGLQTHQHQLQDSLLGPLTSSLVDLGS
#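 AlphaScreen luminescence read after one hour at 37 °C in darkness. Pin-transferred compounds met GST-Six1 and His-Eya2 protein (5X stock 250 nM/500 nM) plus glutathione donor and Ni-chelate acceptor beads (5X, 50 ug/mL).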
# CtBP-E1A blk = qHTS Assay for Inhibitors of the CtBP/E1A Interaction | CtBP / adenovirus E1A interaction (AlphaScreen) | AlphaScreen GST-E1A/His-CtBP binding, 1536-well; active compounds read low | activity change, % (no concentration beside the values) | 0.49% of 340,000 active | AID 651724, 2012; in the data active = activity change below about -65%; inconclusive = mostly about -30% to -63%
#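 Steps: dispense buffer (Tris pH 8.0, NaCl 300 mM, TCEP 1 mM, BSA, Tween 20); add 5X protein mix (GST-E1A, His-CtBP, 125 nM each); pin 23 nL compound; 2 h at 37 °C, dark; add 5X beads (50 ug/mL); 1 h; read.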
# TDP1 cell CPT = qHTS for Inhibitors of human tyrosyl-DNA phosphodiesterase 1 (TDP1): qHTS in cells in presence of CPT; Potency, µM (top dose mostly 46.2 µM), for inactives: at the top dose activity change, negative = growth inhibition, actives largely listed as inhibitors; chicken DT40 Tdp1-/-;hTDP1 cells + 20 nM CPT, ATP luminescence, 48 h; 12% of 420,000 active; note: potency is the fitted concentration of half-maximal effect; nearly all actives have a fitted effect of over 55% in size
#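 Cell growth measured by CellTiter-Glo luminescence after a minimum 48 h, 37 C compound exposure with 20 nM CPT in Tdp1-knockout DT40 cells stably expressing hTDP1, seeded 400/well; qHTS titration format.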
# * marks the source's active call; other numbers are inactive results; ? = inconclusive; / = no result shown; ! = not confirmed by another sample; [ ] = remark or other dose. Shown are actives, neighbours in structure and some others; about 18% of the full set was active somewhere. Unless noted, calls come from the whole dose curve; as a rule, active = well fitted curve in the direction sought with a large enough effect; inconclusive = small, poorly fitted or top-dose-only effect, or another doubt; inactive = no such curve, though single readings can be large; an effect the other way counts as inactive or inconclusive. % is set by controls: 0 for no effect and ±100 for the full control effect.
SMILES,IL-1B inflam inh,DT40 TDP1 no CPT,TDP1 inh,Six1-Eya2 inh,CtBP-E1A blk,TDP1 cell CPT
CC(C)[C@@]1(NC(=O)[C@@H]2C=C3c4cccc5[nH]cc(c45)C[C@H]3N(C)C2)O[C@@]2(O)[C@@H]3CCCN3C(=O)[C@H](Cc3ccccc3)N2C1=O,/,/,3%,/,/,/
O=c1c2ccccc2nc(/C=C/c2cccc3ccccc23)n1-c1ccccc1Cl,/,10µM*,0%,/,/,12µM*
CC1=C(C/C(C)=C/c2ccccc2)/C(=C/CO)[C@@H]2OC(=O)O[C@]2(C)C12CC2,4,12µM*,/,3,/,8.2µM*
COc1ccc(CN2CCN(c3ncnc4sc5c(c34)CCCC5)CC2)cc1F,/,5.2µM*,/,/,/,8.2µM*
COC(=O)C1=C(c2ccc(-c3ccccc3)c(F)c2)C[C@@H]2CC[C@H]1N2C(=O)NCCOc1ccc(OC)cc1,-25,15µM*,2%,-17,-8,15µM*
CCc1cccc(C)c1NC(=S)N1CC2CC(C1)c1cccc(=O)n1C2 (centres undefined),38,-16%,-4%,7,3,-14%
CCOC(=O)[C@]12Cc3cc(C)ccc3[C@H]1N(CCC(=O)OC)C(=O)c1cc(OC)ccc12,-124*,8.2µM*,/,-13,-9,10µM*
C=C1[C@H]2C[C@H]3[C@H]4N5C[C@]6(C)CCC[C@]47[C@H]([C@H]2O)[C@]3(C[C@]5(O)[C@H]67)[C@@H]1O,4,9%,/,4,-21,11%
O[C@@H](Cc1ccncc1)C(Cl)(Cl)Cl,/,-24%,13%[56.1 µM],/,/,-4%
CC(C)(C)NC(=S)/N=C(\N)N[N+](=O)[O-],43,19%,-5%,4,7,-7%
Cc1noc(C)c1CSCC(=O)Nc1ccc(C#N)c(Cl)c1,-14,?,0%,-4,0,?
O=C1C(Cl)=CC(=Nc2ccc(O)cc2)C=C1Cl,?,2.6µM*,6%[56.1 µM],-17,-1,1.3µM*
CCOc1ccc(-n2c(-c3cccs3)nc3ccccc3c2=O)cc1,22,?,-4%,0,2,?
COC(=O)C1=C(c2ccc(OCc3ccccc3)cc2)C[C@@H]2CC[C@H]1N2C(=O)NC1CCN(Cc2ccccc2)CC1,-21,7.3µM*,3%,-22,-2,8.2µM*
O=C1/C(=C\c2ccccc2)C[C@@]2(O)[C@H]3Cc4ccc(O)c5c4[C@@]2(CCN3CC2CC2)[C@H]1O5,/,2.1µM*,11%,/,/,2.1µM*
O=c1c2cc([N+](=O)[O-])ccc2nc(CN2CCOCC2)n1-c1ccccc1F,/,/,-2%,/,/,/
COC(=O)C1=C(c2ccc(F)cc2OCc2ccccc2)C[C@@H]2CC[C@H]1N2C(=O)NCCOc1ccc(OC)cc1,?,16µM*,2%,-21,-19,?
COC(=O)C1=C(c2ccc(-c3ccccc3)c(F)c2)C[C@@H]2CC[C@H]1N2C(=O)NCCNC(C)=O,11,?,3%,5,1,21µM*
CC(=O)C1CCC2C3CC(O)C4CC(O)CCC4(C)C3CCC12C (centres undefined),-13,-17%,/,-4,1,-13%
CCc1ccc2c(c1)Sc1ccccc1CC2N1CCN(C)CC1 (centres undefined),-65*,18µM*,/,-4,/,?
O=C1NC(=O)C(CCc2ccncc2)(CCc2ccncc2)C(=O)N1Cc1ccccc1,16,?,4%,6,/,-20%
CCCCN1C(=O)NC(=O)C2(Cc3ccccc3N3CCOCC32)C1=O (centres undefined),8,-29%,4%,1,0,-7%
CCn1cc(CN2CCCC(C(=O)c3cccc(OC)c3)C2)c(C)n1 (centres undefined),35,-27%,4%,-30,0,-21%
CN1C(=O)CC(c2ccccc2)Nc2ccccc21 (centres undefined),39,-4%,0%,-11,4,6%
O=C(Nc1ccc(Cl)cc1C(=O)c1ccccc1)c1ccco1,-30,1%,2%,0,-15,1%
SMILES,IL-1B inflam inh,DT40 TDP1 no CPT,TDP1 inh,Six1-Eya2 inh,CtBP-E1A blk,TDP1 cell CPT
CC(C)C#N,/,/,3%,/,/,/
CCc1cccc(NC(=O)c2ccc(NC(=O)N3CCSc4ncccc43)cc2)c1,/,16µM*,6%,/,/,21µM*
CSc1nc2ccccc2c(=O)n1-c1cccnc1,20,-15%,/,-2,11,10%
CCn1c(C)c(C(=O)NCCc2ccccc2)c2cc(OC)ccc21,-7,-22%,/,0,-1,-3%
CC(C)(C)c1nc(N2CCN(C(=O)c3ccco3)CC2)c2nnn(Cc3ccccc3Cl)c2n1,-9,21µM*,6%,-27,-13,?
COc1ccc(CN2CCc3nc(N4CCN(c5ccc(F)cc5)CC4)ncc3C2)c(OC)c1OC,/,4.6µM*,4%,/,/,5.8µM*
COc1cccc(CC(=O)N2CCN(Cc3cccc(Cl)c3)CC2)c1,-29,?,/,-9,-4,-23%
COc1ccc(CNc2oc(-c3cccc4ccccc34)nc2P(=O)(OC)OC)cc1,-24,?,1%,13,/,?
CC1(C)C(=O)CC[C@@]2(C)C1=CCC1C2CC[C@]2(C)C(=O)CCC12 (some centres undefined),11,?,1%,4,1,16µM*
Nc1c(C(=O)NCCCc2ccccc2)c2nc3ccccc3nc2n1Cc1cccs1,-21,?,/,22,10,?
CC(=O)OC(C)(C)/C=C/C(=O)[C@](C)(O)[C@H]1[C@H](O)C[C@@]2(C)[C@@H]3CC=C4[C@H](C[C@H](O)C(=O)C4(C)C)[C@]3(C)C(=O)C[C@]12C,-112*,0.0073µM*,0%,-1,0,0.046µM*
NC(=O)c1ncn([C@@H]2O[C@H](CO)[C@@H](O)[C@H]2O)n1,-10,1µM*,3%,-2,6,1.5µM*
